# Source: ChEMBL document CHEMBL4513216, “Probing the Open Global Health Chemical Diversity Library for Multistage-Active Starting Points for Next-Generation Antimalarials” (ACS Infect Dis, 2020)
# Screen size: about 69,000 compounds; about 8,600 (12%) showed an effect of 50% or more. Shown is part of a subset that was picked to be rich in strong results.
# Tested on: Plasmodium berghei
# Assay: Screen against P. berghei liver stage (PbLuc), transformed with Luciferase, at 10uM
# Format: functional, HepG2
# Settings: tested at 10 uM
row,Compound,INHIBITION [%]
1,CC(=O)N(Cc1noc(C)n1)C1CCN(Cc2ccccn2)C1 (stereo not drawn),-39.7
2,N#Cc1ccnc(N2CCN(Cc3cccc(F)c3)CC2)c1,-23.7
3,Cn1c(CN2CCC(N3CCNC3=O)CC2)cc(=O)n(C)c1=O,29
4,COc1c(C2CCCN2C(=O)c2scnc2C)c(C)nn1C (stereo not drawn),25.1
5,Cc1nccn1-c1ccc(N2CCC(NC(C)CC(C)C)CC2)cc1 (stereo not drawn),38.5
6,CC(Cn1ccnc1)NC(=O)NCCc1ccc(Cl)s1 (stereo not drawn),-5.25
7,CN1CC=C(c2noc(CCC(=O)N3CCc4ccccc4C3)n2)CC1,77.2
8,CNS(=O)(=O)c1ccc(CN2CCCN(CC(C)C)CC2)cc1,34.1
9,CN(C)S(=O)(=O)N1CC[C@]2(O)CCN(CCc3cccc(F)c3)C[C@@H]2C1,3.96
10,Cc1ccc([C@@]2(O)CC[C@@H]3CN(S(=O)(=O)C(C)C)C[C@@H]32)cc1,3.91
11,CCn1cnnc1C1CCN(C(=O)c2cc(OC)ccc2OC)CC1,23.7
12,CCc1cnc(N2C[C@@H]3[C@@H](C(=O)N(C)C)CCS(=O)(=O)[C@@H]3C2)nc1,36.7
13,Cc1ccc2oc(CN3CCC(C(=O)O)(n4ccnc4)CC3)c(C)c2c1,-23.5
14,CCc1nc(CN2CCN(C(=O)N3CCCCC3)CC2)cs1,-2.53
15,CCn1c(CN2CCC(O)(c3ccc4c(c3)OCO4)CC2)cnc1SC,34.15
16,CC(C(=O)Nc1ccc2ccccc2c1)N1CCC(n2ccnc2)CC1 (stereo not drawn),48.8
17,Cc1ccc(CN2Cc3nccn3CC(Cn3cccn3)C2)s1 (stereo not drawn),45.7
18,Cc1cc(CN2CCN(C(=O)NCc3cccs3)CC2)no1,-43.5
19,c1cnn(CCNCc2ccc(N3CCCCC3)cc2)c1,-10.8
20,CC1CCN(C[C@H]2CN3CC[C@H]2C[C@@H]3CNC(=O)Nc2ccsc2)CC1,77.7
21,O=C(NCc1ccco1)[C@H]1CC[C@@H]2[C@@H](CCN2c2ncccn2)O1,7.77
22,O=C(c1ccc[nH]1)N1CCCC2(CCCN2Cc2cccnc2)C1 (stereo not drawn),12.1
23,Cc1ccc(-c2ncc(C(=O)N3CCCC(CCN)C3)c(O)n2)cc1 (stereo not drawn),53.8

row,Compound,INHIBITION [%]
1,CCCc1nc(CN2CCOC(CNc3cccnn3)C2)cs1 (stereo not drawn),58.9
2,Cc1ccoc1C(=O)NCC(c1ccccc1Cl)N1CCOCC1 (stereo not drawn),30.5
3,CC[C@H](C)[C@H](N)C(=O)N1CC(=O)c2sc(NCc3ccccc3)nc2C1,61.9
4,CC(=O)NC(C)C1=CCCN(Cc2ccc(C(=O)O)cc2)C1 (stereo not drawn),37.2
5,COc1cc(C2CC(=O)Nc3c2c(=O)[nH]n3C2CCCC2)ccc1O (stereo not drawn),27.4
6,Cn1cc(CN2CCCC3(CCN(Cc4ccncc4)C3=O)C2)cn1 (stereo not drawn),43.1
7,Cc1nn(C)c(C)c1C(=O)NCc1cc(N(C)C)nc2ccccc12,-21.1
8,Cc1cccc(C(=O)N2C[C@H](NS(C)(=O)=O)[C@@H]3OCCC[C@@H]32)n1,31.1
9,O=S(=O)(c1cc(F)cc(F)c1)N1CCC(Oc2ccc(Cl)cn2)CC1,35.8
10,COCCN(C)C(=O)Nc1ccc2c(ccn2CCOC)c1,58.4
11,COc1ccc(C)cc1NC(=O)c1coc(C)n1,60.9
12,CN(CCCNC(=O)C1CCc2cn[nH]c2C1)c1ccc(F)cc1 (stereo not drawn),31.2
13,COCc1nc(CNC2CCCC(C)(C)C2)no1 (stereo not drawn),25.1
14,O=C(C[C@@H]1COC[C@H]2CN(C3CCOCC3)C[C@@H]12)Nc1cnccn1,42.5
15,COCc1nc(C(=O)NS(=O)(=O)c2ccc(F)cc2F)cs1,-1.95
16,O=C(c1cccnc1)N1CCCC2(CCN(c3ccsc3)C2=O)C1 (stereo not drawn),-33.7
17,Cc1cc(N2CCCC(c3nccnc3N(C)C)C2)ncn1 (stereo not drawn),5.25
18,CN(C)C(=O)[C@H]1C[C@@H]2CCN(Cc3ccoc3)C[C@@H]2O1,34
19,CN1CC(=O)N(c2ccccc2)CC12CCN(C(=O)c1ccnnc1)C2 (stereo not drawn),-7.29
20,CN(Cc1ccco1)[C@@H]1CN(Cc2ccoc2)C[C@@H]2CCCO[C@@H]21,41.3
21,CCCc1n[nH]c(C2CN(CCNS(C)(=O)=O)CCO2)n1 (stereo not drawn),-69
22,Cc1nc(CN2CCCN(C(=O)c3ccccn3)CC2)oc1C,60.5
23,c1ccc2oc(N3CCCCC3Cn3cncn3)nc2c1 (stereo not drawn),55.5

row,Compound,INHIBITION [%]
1,O=C(c1cnccn1)N1CCC(F)(F)C2(CCN(c3ccccn3)C2)C1 (stereo not drawn),12.1
2,CS(=O)(=O)N[C@@H]1CN(C(=O)c2ccccn2)[C@@H]2CCCO[C@@H]21,37.5
3,CC(=O)NC(C(=O)N1CCn2cncc2C1)C(C)C (stereo not drawn),29.8
4,Cc1noc(C)c1CN1CCC[C@]2(C[C@@H](Oc3ccccn3)CO2)C1,87
5,CC(C)c1nccn1Cc1cc(C(=O)NCC(C)n2ccnc2)n[nH]1 (stereo not drawn),26
6,O=C(CCCN1CCOCC1)N1CCCC(CO)(CC2CC2)C1 (stereo not drawn),-4.21
7,CCNC(=O)C1(Cc2ccc(-c3ccccc3)cc2)CCCNC1 (stereo not drawn),-0.232
8,Fc1cnc(N2CCC3(CC2)CC(OCc2cccnc2)CO3)nc1 (stereo not drawn),30.5
9,O=C1CCC(c2ccc(Cl)cc2)=NN1CN1CCCCCC1,-52.7
10,CCc1nc(C2CCCN2Cc2nccn2Cc2ccccc2)no1 (stereo not drawn),32
11,CC(NC(=O)NCCCN(C)S(C)(=O)=O)c1ccc(Cl)cc1 (stereo not drawn),62.6
12,CC(=O)Nc1nc(C2CCN(CC(N)=O)CC2)cs1,63.7
13,Cn1ccc(C(=O)N2CCC(Cc3ccc4ncccc4c3)CC2)n1,28.1
14,O=C(c1ccc(Oc2cccnc2)cc1)N1CCN(CCO)CC1,40.6
15,Cc1cc(CN2C[C@@H]3CN(C(=O)c4cccn4C)CCO[C@@H]3C2)no1,89.3
16,CCOC(=O)c1ccccc1NC(=O)CN(C)Cc1ccccc1Cl,68.9
17,O=S(=O)(CCCS(=O)(=O)c1ccc2c(c1)OCCCO2)c1ccccc1,-46.8
18,c1cncc(C(Cn2cnnc2)N2CCOCC2)c1 (stereo not drawn),7.31
19,CCC(CO)N(Cc1cccnc1)C(=O)c1ccoc1C (stereo not drawn),3.13
20,O=C(CO)N1CCCC2(CCC(=O)N(CC3CC3)C2)C1 (stereo not drawn),33
21,c1cnnc(N2CCCC2CNc2ncnc3ccsc23)c1 (stereo not drawn),52.3
22,CC(c1cc(F)ccc1F)N(C)C(=O)NCc1ccnc(N(C)C)c1 (stereo not drawn),21.6
23,COCCN1CCCn2cnc(CNC3CCCC3)c2C1,55.5

row,Compound,INHIBITION [%]
1,O=C(Cn1ccc2ccccc21)Nc1cc(N2CCOCC2)ncn1,30.5
2,O=C(NCC1CCOCC1)[C@H]1C[C@@H]2CCN(Cc3ccccc3)C[C@H]2O1,32.2
3,COCC1COCCC12CCN(CCc1ccccc1)CC2 (stereo not drawn),2.3
4,CCn1nc(C)c2nnn(CC(=O)Nc3ccccc3)c(=O)c21,49.9
5,Cc1ccc(CN2CC[C@H]3OCC[C@@H](c4nc(C)no4)[C@H]3C2)cc1,36.4
6,CCCc1cc(=O)n(CC(=O)NC(C)C)c(-n2nc(C)cc2C)n1,29.3
7,CCOCc1nc(-c2cccc(OC)c2OC)n(C2CCN(C)CC2)n1,21.2
8,O=C(c1cccc(Cn2ccnc2)c1)N1CCCC(n2ccnc2)C1 (stereo not drawn),22.3
9,CCn1cc2c(n1)CN(Cc1nccs1)CC2COCC1CC1 (stereo not drawn),71.1
10,CCOC(=O)CN1CCC(NC(=O)OC(C)(C)C)CC1,32.3
11,N[C@@H]1CCC[C@@H](Oc2ccc(F)cc2Oc2ccccc2)[C@@H]1O,54.4
12,CCNC(=O)Cc1ccc(NC(=O)NC(CC)c2ccncc2)cc1 (stereo not drawn),4.15
13,c1nc(N2CCOCC2)sc1-c1cncn1CCCN1CCCCC1,8.32
14,Cc1nonc1CN(C)Cc1cnn(-c2ccc(F)cc2)c1,-23.4
15,Cc1ccc(C(=O)N2CCOC(c3nc(-c4ncccn4)no3)C2)cc1 (stereo not drawn),11.1
16,COc1cccc(-c2cnc(CNC(C)(C)c3nc(C)cs3)o2)c1,-16
17,CCOCC1CCN(C(=O)c2sc(C)cc2OC(F)F)CC1,0.325
18,CCC(C(=O)N1CCN(S(=O)(=O)N2CCCC2)CC1)n1cccn1 (stereo not drawn),13
19,Cc1cc(C(=O)N2CCCC(n3ccnc3C)C2)c(C)s1 (stereo not drawn),18.2
20,COCCn1ccc2ccc(C(=O)N3CCN(C(C)=O)CC3)cc21,10.5
21,COc1c(C)cnc(CN2CCC(N(C)C(C)C(N)=O)CC2)c1C (stereo not drawn),90
22,Cc1nn(C)c2c(=O)n(Cc3ccccc3)nnc12,28.89
23,CNC(=O)c1cnc(/C=C/c2cc(OC)cc(OC)c2)s1,-76.5

row,Compound,INHIBITION [%]
1,CCC(C)C(=O)NS(=O)(=O)c1ccc(C#N)cc1C(F)(F)F (stereo not drawn),9.54
2,CCN(CC)C(=O)c1cccc(Cn2nc(C)cc2C)c1,10.5
3,CCC(c1nc(C(C)C)nn1-c1ccccn1)n1cccn1 (stereo not drawn),38.8
4,O=C(NCC1(Sc2ccccc2)CC1)c1cc[nH]n1,5.15
5,NC1CCC(n2cc(C(=O)N[C@H]3CCCc4ccccc43)nn2)CC1 (stereo partly drawn),16.6
6,COc1ccnc(CN2CCCC(CCc3ccc(F)cc3)C2)c1OC (stereo not drawn),94.8
7,O[C@H]1[C@H](NCCSc2ccccn2)c2ccccc2C12CCNCC2,52.2
8,O=C(C1CCN(c2cccnn2)C1)N1CCOCC1 (stereo not drawn),18.3
9,Cc1ncsc1C(=O)NCCc1cccs1,-25.667
10,Cc1cc(C)c(CNC(=O)c2ccc3c(c2)CCC3)c(=O)[nH]1,50.3
11,CN(Cc1ccsc1)C(=O)Nc1ccc(=O)n(C)c1,47.4
12,CSCCC(NC(N)=O)C(=O)NCc1cnn(-c2ccccc2)c1 (stereo not drawn),29.8
13,O=C(Nc1nccs1)NC1CCN(CC2CCCC2)CC1,21.45
14,CC(NC(=O)NC1CCN(Cc2ccncc2)CC1)c1ccc(F)cc1 (stereo not drawn),75.7
15,CC(Cn1ccnc1)NCc1cc(Br)c2c(c1)OCO2 (stereo not drawn),-7.72
16,O=C(O)c1ccnc(SCc2ccccc2)c1,13.5
17,O=C(Cc1csc(-c2ccccc2)n1)N[C@@H](C(=O)O)c1ccccc1,-3.11
18,O=C(NCCSc1ccccc1)[C@H]1CNC[C@H](C(=O)N2CCOCC2)C1,11.2
19,CC(C)CCCNC(=O)Nc1ccc(C(N)=O)c(Cl)c1,-49.5
20,CC(C)CCNC(=O)C1CCN(c2ccc3nnc(C(C)C)n3n2)CC1,21
21,CN(C)C[C@]12COC[C@H]1CN(Cc1ccccn1)C2,87.7
